Data on 16 molecules can be found in PubChem BioAssay (EPA / NIEHS).

A structure can be active in one record and inactive in another. Active and inactive are the calls of the source. The calls were made as follows: active = hit-call score of the fitted dose curve at least 0.9, where 1 is the maximum; inactive = score below 0.9.

As a reminder, the AC50 is the concentration at which the activity in the assay is half-maximal.

This assay in a line: CEETOX_H295R_ESTRONE: CeeTox H295R High-throughput Steroidogenesis Assay for Estrone (AID 2283441).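 Also: estrone secreted into medium measured by LC-MS/MS after dansyl derivatization.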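 As to AC50: human adrenal H295R cells prestimulated with forskolin for two days.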 The following applies: actives raise or lower the signal. The procedure:
CEETOX_H295R is a cell-based, multiplexed-readout assay that uses H295R, a human adrenal gland cell line, with measurements taken at 48 hours after chemical dosing in a 96-well plate.CEETOX_H295R_ESTRONE is one of 23 assay component(s) measured or calculated from the CEETOX_H295R assay. It is designed to make measurements of hormone induction, a form of inducible reporter, as detected with absorbance signals by HPLC-MS-MS technology.Data from the assay component CEETOX_H295R_ESTRONE was analyzed into 1 assay endpoint. This assay endpoint, CEETOX_H295R_ESTRONE, was analyzed with bidirectional fitting relative to DMSO as the negative control and baseline of activity. Using a type of inducible reporter, gain or loss-of-signal activity using HPLC-MS-MS was used to understand synthesis of Estrone in H295R cell line at 48hr of chemical exposure. To generalize the intended target to other relatable targets, this assay endpoint is annotated to the steroid hormone intended target family, where the subfamily is estrogens.
Cell culture and media preparation procedures were conducted in accordance with OECD Test No. 456 guidelines, with minor modifications. H295R cells (ATCC CRL-2128) were expanded for 5 passages and frozen in batches in liquid nitrogen. Prior to the steroidogenesis assay, H295R cells were thawed and passed at least 4 times. The maximum passage was 10. […] After seeding cells into 96-well plates at 50-60% confluency, cells were allowed to adhere overnight. Prior to chemical testing, culture medium was replaced with 175 uL medium containing 10 uM forskolin to stimulate steroidogenesis for 48 hours. Following prestimulation, forskolin medium was replaced with medium containing test chemical solubilized in DMSO (ensuring a final concentration of 0.1% DMSO). Test chemicals were incubated for 48 hours, then the medium was removed and split into 2 vials containing approximately 75uL each, and stored at -80 C prior to hormone analysis. For steroid quantification, media samples were shipped to OpAns, LLC (Durham, NC) on dry ice, and samples were thawed to room temperature prior to liquid-liquid extraction. Steroid hormones were extracted from media samples using methyl tertbutyl ether (MTBE). An extra derivatization with dansyl chloride was included for estrogen (estrone and estradiol) detection only. Steroid hormones were separated by HPLC, eluted using a reverse phase C18 gradient with electrospray positive ionization, followed by quantification by tandem mass spectrometry (MS/MS). Data were acquired on a MassHunter Workstation Acquisition version B03.01 (Agilent Technologies, Inc.) and processed using MassHunter Quantitative Analysis for QQQ. Accuracy was determined for each hormone analyte from 3 standards to determine upper and lower limits of quantification (ULOQ and LLOQ, respectively) using a 7-point standard curve. Precision and accuracy of the extraction and quantification methods were calculated as the percent relative standard deviation (%RSD) of the spiked standards and percent spiked standard recovered, respectively. The goal was to achieve 100% accuracy (i.e., recover all spiked-in standard at quantification with minimal loss during run time) and good precision (i.e., have %RSD <15% to ensure reproducibility). Test medium was removed following chemical exposure, and cell viability was evaluated in the same wells by MTT. MTT procedures were as follows: after removal of test medium, 500 uL of 0.5 mg/ml of 3-[4,5-dimethylthiazol-2-y]2,5-diphenyltetrazoliumbromide solution was added to the cells. Following a 4-hour incubation at 37 C and 5% CO2 to allow formazan-crystal formation, the MTT solution was removed and blue formazan salt crystals were solubilized using 500uL anhydrous isopropanol with shaking for 20 minutes. Absorbance was read at 570 and 650nm using a Packard Fusion microplate reader. Background correction of absorbance units was used to determine percent change relative to controls. […] […]
In the case of `C=CC1(C)OC(=O)N(c2cc(Cl)cc(Cl)c2)C1=O` (configuration not stated), the molecule was classed as inactive.

Take `N#CC(CCc1ccc(Cl)cc1)(Cn1cncn1)c1ccccc1` (configuration not stated): the call was inactive.

Take `Oc1ccccc1-c1ccccc1`: the molecule was classed as inactive and the AC50 was 50 µM (active).

On to `Cc1c(F)c(F)c(COC(=O)C2C(/C=C(\Cl)C(F)(F)F)C2(C)C)c(F)c1F` (configuration not stated), for which the molecule was called inactive.

In the case of `CCNc1nc(Cl)nc(NCC)n1`, the AC50 is 8.07 µM (active).

With `CC(C)Oc1cc(-n2nc(C(C)(C)C)oc2=O)c(Cl)cc1Cl`, the molecule was classed as inactive.

Turning to `CCCCNC(=O)n1c(NC(=O)OC)nc2ccccc21`, the outcome was inactive.

For the molecule `CCNc1nc(Cl)nc(NC(C)C)n1`, the AC50 is 1.35 µM (active).

As to `CCOC(=O)C(Cl)Cc1cc(-n2nc(C)n(C(F)F)c2=O)c(F)cc1Cl` (configuration not stated), the result was inactive.

`COP(=S)(OC)Oc1nc(Cl)c(Cl)cc1Cl`: the molecule was classed as inactive.

With `COc1nc(NC(C)C)nc(NC(C)C)n1`, the AC50 is 3.8 µM (active).

As for `CC1=C(C(=O)Nc2ccccc2)SCCO1`, the molecule was called inactive.

Regarding `CC1COC(Cn2cncn2)(c2ccc(Oc3ccc(Cl)cc3)cc2Cl)O1` (configuration not stated), the molecule was called inactive.

As for `CCOc1cc(Oc2ccc(C(F)(F)F)cc2Cl)ccc1[N+](=O)[O-]`, the AC50 was 3.32 µM (active).

On to `CNC(=S)S`, for which the call was inactive.

On to `CCOP(=S)(OCC)SCn1c(=O)oc2cc(Cl)ccc21`, for which the AC50 was 1.62 µM (active).
